Compound activity: PubChem, several laboratories
This is a sample that favours compounds with a hit; in the whole collection about 4.3% have one here.
NALP1 yeast inh – inhibitors of NALP1 inflammasome in yeast. S. cerevisiae NALP1/ASC/caspase-1 growth, X-gal OD620, 72 h. inhibition, % at 10 µM. 280,000 tested, 0.61% active. AID 2071; in the data active = inhibition mostly above about 24%, no sharp cut-off; inactive = mostly below about 32%
UBC13 polyUb – blocks human UBC13 polyubiquitin chain formation. P61088. TR-FRET. inhibition, % at 20 µM. 330,000 tested, 0.47% active. AID 485273; in the data active = inhibition above about 45%, passing the limit was not always enough
Target sequence (P61088 whole entry, looked up): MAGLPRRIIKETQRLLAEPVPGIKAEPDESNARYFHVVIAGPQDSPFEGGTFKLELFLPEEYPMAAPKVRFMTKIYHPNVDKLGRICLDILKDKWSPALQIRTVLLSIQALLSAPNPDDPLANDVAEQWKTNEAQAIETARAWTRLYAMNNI
dFosB activator – enhances mouse delta FosB homodimer DNA binding. P13346. 340,000 tested, 0.99% active. purified delta FosB, TAMRA-CDK5 oligo fluorescence polarization; percent of positive-control signal above neutral wells. activation, % at 25 µM. AID 493131;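 active = mean activation above about 17%, with every replicate also reaching it, limit read from the data, passing the limit was not always enough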
CR mimetic SO – lowers age-related superoxide in aged yeast cells | superoxide response (% of plate mean), % at 10 µM | 330,000 tested, 0.18% active | S. cerevisiae aged cells, superoxide DHE fluorescence; stronger effect = lower value | AID 2690;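 active = superoxide response under a set limit, about three screen SD below normal, cut at about 65% in these data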;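 note: yeast aged for seven days with compound at 30 °C before DHE staining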
NR3A LBD binder – modulates the human NR3A ligand-binding domain; AID 1259313; Tm shift relative to glycine control, % at 25 µM; NR3A LBD differential scanning fluorimetry, Tm shift; 0% = protein alone, 100% = glycine-bound protein; 340,000 tested, 2.5% active;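 active = melting temperature shift of at least 10% of the positive control shift, at one fixed dose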
Each line names hits and unclear results; the compound was inactive in the other large screens.

C=C1c2ccccc2O[C@H](C(=O)OCC)[C@H]1OC	none (no result: NALP1 yeast inh, UBC13 polyUb)
CC(=O)Nc1ccc(NC(=O)c2cc(-c3cc(C)c(C)cc3O)n[nH]2)cc1	NR3A LBD binder 31.9
CCn1ncc([N+](=O)[O-])c1C(=O)Nc1ccc(C)c(C)c1	none
Nc1cc(Nc2ccc(Br)cc2)nc(N)n1	none
COc1ccccc1NC(=O)c1nnn(CC(=O)Nc2ccccc2)c1N	none
CCN1CCN(Cc2ccc(NC(=O)c3cc(NC(=O)c4nccnc4N)cc(OC)c3)cc2C(F)(F)F)CC1	none (no result: NALP1 yeast inh)
COc1ccc(N2CCN(C(=O)c3ccc4[nH]c(C)c(C)c4c3)CC2)cc1	none
Nc1c(C(=O)Nc2ccccc2)sc2nc3c(c(-c4ccco4)c12)CCC3	none
COc1ccc(-c2oc3c(CC=C(C)C)c(O[C@@H]4O[C@H](CO)[C@@H](O)[C@H](O)[C@H]4O)cc(O)c3c(=O)c2O[C@@H]2O[C@@H](C)[C@H](O)[C@@H](O)[C@H]2O)cc1	none (no result: dFosB activator, NR3A LBD binder)
Cc1ccc(OCCn2cc(/C=C(\C#N)C(=O)NCC3CCCO3)c3ccccc32)cc1C (stereo unspecified)	NALP1 yeast inh 45.2
Nc1cccc(N2C(=O)c3cccc4c(N)ccc(c34)C2=O)c1	NR3A LBD binder 10
COc1cc(/C=N/Nc2nc(Nc3ccc(C)cc3)nc(-n3nc(C)cc3C)n2)cc(OC)c1OC	NALP1 yeast inh 42
COc1cccc2cc(C(=O)CC3(O)C(=O)N(Cc4ccccc4)c4ccccc43)c(=O)oc12 (stereo unspecified)	NR3A LBD binder 15
COc1ccc(NC(=O)Cn2nnc(C(=O)NCc3ccc(C)cc3)c2N)cc1Cl	NR3A LBD binder 17.4
CCCCCCc1c(O)nc(SCC(=O)O)[nH]c1=O	NALP1 yeast inh 32.7 (no result: UBC13 polyUb)
CCOC(=O)c1c(C)[nH]c(C(=O)COC(=O)/C=C/c2ccc(OC(F)F)cc2)c1C	NR3A LBD binder 13.1
CCOC(=O)Cc1csc(NC(=O)c2sc3nc4ccc(CC)cc4cc3c2N)n1	none
Fc1ccc2[nH]c3c(c2c1)CN(C(=S)NCc1ccccc1)CC3	NR3A LBD binder 29
CN(Cc1ccc(C(C)(C)C)cc1)C(=O)C1CSC2(C)CCC(=O)N12 (stereo unspecified)	none (no result: NALP1 yeast inh)
CCC(=O)N1c2ccc(S(=O)(=O)N3CCN(c4ccc([N+](=O)[O-])cc4)CC3)cc2CC1C (stereo unspecified)	none
COc1cc2c(C)nc3c(c(C)nn3-c3ccccc3)c2cc1OC	none
Cc1nnc(NC(=O)c2cccc(S(=O)(=O)N3CCc4ccccc43)c2)s1	none
COc1ccc(CN2CCN(C(=O)Cn3c(=O)oc4cc(Cl)ccc43)CC2)c(OC)c1OC	none
CC(C)(C)OC(=O)N(Cc1ccccc1)Cc1ccccc1OCc1ccc(NC(=O)C2CCC2)cc1	none (no result: NALP1 yeast inh, UBC13 polyUb, CR mimetic SO)
O=C(Nc1ccc(-c2csc(Nc3ccc(Cl)cc3)n2)cc1)c1cc([N+](=O)[O-])cc(C(F)(F)F)c1	NR3A LBD binder 20 (no result: NALP1 yeast inh)
Cc1ccc(S(=O)(=O)c2ncccc2[N+](=O)[O-])cc1	NALP1 yeast inh 36
CCN1CCN(c2ccc(NC(=O)c3cccc(OCc4ccccc4)c3)cc2)CC1	none
C=CCCN(C1CCCC1)S(=O)(=O)c1ccccc1Br	none
O=C(CSc1nc2ccc(Cl)cc2[nH]1)c1c[nH]c2ccccc12	NR3A LBD binder 11.6
N/C(=N\OC(=O)c1ccc2ccccc2c1)c1ccc(Br)cc1	NR3A LBD binder 23.8
CCN1CCc2c(sc(NC(=S)NC(=O)c3ccccc3)c2C#N)C1	none
N/C(=N\OC(=O)c1cccc2ccccc12)c1ccncc1	none
CCOC(=O)c1c(C)n(C)c2ccc(OC)c([N+](=O)[O-])c12	NALP1 yeast inh 22
COc1cc2c(cc1NC(=O)C(C)OC(=O)c1ccc(S(=O)(=O)Nc3ccccc3Cl)cc1)oc1ccccc12 (stereo unspecified)	NR3A LBD binder 10
Cc1[nH]c2ccccc2c1/C=N/Nc1ccc([N+](=O)[O-])cc1	dFosB activator inconclusive, NR3A LBD binder 25 (no result: UBC13 polyUb)
O=C(O)c1ccc(/C=N/N2CCN(Cc3cccc4ccccc34)CC2)cc1	NR3A LBD binder 192
COc1ccc(NC(=O)CN(C)C(=O)/C=C/c2cn(-c3ccccc3)nc2-c2ccc(C)cc2)cc1	none (no result: NALP1 yeast inh)
COc1ccc(CCn2c(-c3ccc(C(C)(C)C)cc3)n[nH]c2=S)cc1OC	none
COc1cc(OC)cc(C(=O)NCc2ccc3c(c2)OCO3)c1	none
CC(CNS(=O)(=O)c1ccccc1)(c1ccccc1)N1CCCCC1 (stereo unspecified)	none
